In the supplement of paper PMC7724964:

T1: BTN1A1 285-479 SPRY (domain begin residue: 285, domain end residue: 479), Q13410
T1 chain: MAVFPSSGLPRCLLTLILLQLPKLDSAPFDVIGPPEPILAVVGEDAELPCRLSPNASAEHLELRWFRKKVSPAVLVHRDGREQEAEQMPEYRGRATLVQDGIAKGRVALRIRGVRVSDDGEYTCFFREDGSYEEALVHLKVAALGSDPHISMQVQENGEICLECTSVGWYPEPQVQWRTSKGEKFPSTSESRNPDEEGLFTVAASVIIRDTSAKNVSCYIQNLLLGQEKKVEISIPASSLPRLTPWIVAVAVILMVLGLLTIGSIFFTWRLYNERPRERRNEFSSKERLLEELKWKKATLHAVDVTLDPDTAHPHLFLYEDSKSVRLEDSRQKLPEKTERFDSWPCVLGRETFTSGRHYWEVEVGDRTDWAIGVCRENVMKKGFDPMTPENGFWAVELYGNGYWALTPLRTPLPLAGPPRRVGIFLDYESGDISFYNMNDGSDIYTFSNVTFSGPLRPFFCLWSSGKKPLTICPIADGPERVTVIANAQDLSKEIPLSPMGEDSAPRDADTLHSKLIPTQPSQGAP

T2: ALDOA 1-364 Glycolytic (domain begin residue: 1, domain end residue: 364), P04075
T2 chain: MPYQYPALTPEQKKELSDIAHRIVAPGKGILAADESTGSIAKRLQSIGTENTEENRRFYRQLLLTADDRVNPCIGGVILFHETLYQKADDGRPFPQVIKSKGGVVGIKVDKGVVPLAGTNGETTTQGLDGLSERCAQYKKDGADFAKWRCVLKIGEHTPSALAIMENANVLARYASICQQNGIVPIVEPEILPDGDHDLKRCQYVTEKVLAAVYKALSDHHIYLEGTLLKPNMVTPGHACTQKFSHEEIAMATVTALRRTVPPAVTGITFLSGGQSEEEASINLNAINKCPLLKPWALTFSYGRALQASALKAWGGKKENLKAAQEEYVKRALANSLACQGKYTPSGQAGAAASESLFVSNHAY

T3: ARID4A 568-634 Tudor-knot (domain begin residue: 568, domain end residue: 634), P29374
T3 chain: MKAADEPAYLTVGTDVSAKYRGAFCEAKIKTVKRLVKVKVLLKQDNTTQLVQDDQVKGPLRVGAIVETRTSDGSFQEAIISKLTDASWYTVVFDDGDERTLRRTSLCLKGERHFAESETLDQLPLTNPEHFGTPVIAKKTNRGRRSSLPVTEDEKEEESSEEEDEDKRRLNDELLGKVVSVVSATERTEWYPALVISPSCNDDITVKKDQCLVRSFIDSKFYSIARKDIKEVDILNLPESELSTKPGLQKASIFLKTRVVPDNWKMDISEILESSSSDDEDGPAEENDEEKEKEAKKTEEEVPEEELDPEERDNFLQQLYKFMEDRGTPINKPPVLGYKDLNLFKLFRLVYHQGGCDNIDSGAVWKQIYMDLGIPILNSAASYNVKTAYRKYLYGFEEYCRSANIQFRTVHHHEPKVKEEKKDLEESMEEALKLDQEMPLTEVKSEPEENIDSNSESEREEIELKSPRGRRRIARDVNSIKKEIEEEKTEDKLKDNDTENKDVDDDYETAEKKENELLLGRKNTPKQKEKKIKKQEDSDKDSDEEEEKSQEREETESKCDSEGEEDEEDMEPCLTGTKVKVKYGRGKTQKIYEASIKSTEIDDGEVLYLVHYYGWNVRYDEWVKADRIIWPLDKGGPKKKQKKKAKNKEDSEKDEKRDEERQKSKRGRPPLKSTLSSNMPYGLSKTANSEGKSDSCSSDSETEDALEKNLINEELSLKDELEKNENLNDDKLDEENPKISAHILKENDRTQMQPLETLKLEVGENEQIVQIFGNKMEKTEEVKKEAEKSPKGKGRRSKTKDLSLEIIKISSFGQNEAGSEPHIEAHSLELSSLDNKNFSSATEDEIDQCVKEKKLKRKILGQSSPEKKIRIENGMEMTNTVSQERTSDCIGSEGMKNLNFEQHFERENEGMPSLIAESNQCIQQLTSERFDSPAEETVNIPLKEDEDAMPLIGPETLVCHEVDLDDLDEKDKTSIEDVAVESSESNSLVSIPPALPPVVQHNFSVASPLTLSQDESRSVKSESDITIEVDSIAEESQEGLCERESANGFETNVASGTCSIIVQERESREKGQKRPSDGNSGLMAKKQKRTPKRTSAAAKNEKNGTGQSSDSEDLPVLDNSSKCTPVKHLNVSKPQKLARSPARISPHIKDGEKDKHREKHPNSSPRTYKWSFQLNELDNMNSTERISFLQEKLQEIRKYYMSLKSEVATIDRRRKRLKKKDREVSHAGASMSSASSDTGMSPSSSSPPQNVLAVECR

T4: TDRD1 261-449 TUDOR (domain begin residue: 261, domain end residue: 449), Q9BXT4
T4 chain: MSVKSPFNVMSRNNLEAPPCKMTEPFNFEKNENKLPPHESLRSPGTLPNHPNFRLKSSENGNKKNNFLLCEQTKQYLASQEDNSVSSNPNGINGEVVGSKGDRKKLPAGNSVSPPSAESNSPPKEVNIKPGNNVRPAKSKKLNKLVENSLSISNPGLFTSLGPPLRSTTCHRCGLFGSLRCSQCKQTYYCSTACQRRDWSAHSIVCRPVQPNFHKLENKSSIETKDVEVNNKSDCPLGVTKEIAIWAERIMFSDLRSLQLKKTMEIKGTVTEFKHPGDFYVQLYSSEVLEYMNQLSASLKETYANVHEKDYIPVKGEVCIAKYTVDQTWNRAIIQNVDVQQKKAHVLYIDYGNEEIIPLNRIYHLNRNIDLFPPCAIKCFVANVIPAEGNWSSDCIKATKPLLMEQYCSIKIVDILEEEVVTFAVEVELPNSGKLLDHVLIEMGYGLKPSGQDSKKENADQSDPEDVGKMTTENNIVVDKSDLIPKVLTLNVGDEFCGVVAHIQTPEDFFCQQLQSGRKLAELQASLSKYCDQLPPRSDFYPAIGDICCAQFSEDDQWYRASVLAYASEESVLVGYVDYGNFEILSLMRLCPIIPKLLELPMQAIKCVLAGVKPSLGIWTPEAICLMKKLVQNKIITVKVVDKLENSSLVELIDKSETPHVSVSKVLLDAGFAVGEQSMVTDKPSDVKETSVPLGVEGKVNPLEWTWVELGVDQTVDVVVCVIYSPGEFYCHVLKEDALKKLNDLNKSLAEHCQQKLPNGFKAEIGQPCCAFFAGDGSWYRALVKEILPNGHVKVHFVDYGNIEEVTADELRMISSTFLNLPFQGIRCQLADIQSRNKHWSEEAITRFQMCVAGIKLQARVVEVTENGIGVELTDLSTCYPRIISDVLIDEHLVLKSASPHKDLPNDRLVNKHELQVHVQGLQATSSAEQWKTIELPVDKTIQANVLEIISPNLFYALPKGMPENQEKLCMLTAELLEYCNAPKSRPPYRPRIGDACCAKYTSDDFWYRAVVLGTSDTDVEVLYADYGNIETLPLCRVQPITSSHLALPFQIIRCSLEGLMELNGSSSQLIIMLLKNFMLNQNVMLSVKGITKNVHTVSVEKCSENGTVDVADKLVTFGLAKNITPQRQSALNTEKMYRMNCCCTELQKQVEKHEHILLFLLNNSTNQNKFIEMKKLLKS


Biological target: T1, BTN1A1 285-479 SPRY (domain begin …
Assay: phage ELISA signal ratio (GST-PRM binding over GST background); higher = stronger binding of peptide-phage to the PRM
Experimental: (§1)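 Phage-displayed random hexadecapeptides (Cys-free, flanked by invariant Gly linkers, fused to the M13 P8 major coat protein) were selected over 5 rounds against GST-fused human PRM domains. Individual clones from rounds 4-5 were tested by phage ELISA, and positive clones binding the target but not GST were sequenced. Values are the ELISA signal ratio of target over background (GST); the background signal is given separately.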

Compared with PKTGEPWHPWIPHWLA, SWDHWDEKMTSMVVFM is higher in “phage ELISA signal ratio” value: 8.34 for the first, 9.92 for the second.

Biological target: T2, ALDOA 1-364 Glycolytic (domain begin …
Assay: as above
Experimental: as §1

Compared with WHVWDPVMEVFDWPEM, EFLWDPVQEMHVMVNE is lower in “phage ELISA signal ratio” value: 18.1 for the first, 5.28 for the second.

For MYDEWHMPDSYEVVVQ, the “phage ELISA signal ratio” value was 19.3.

Biological target: T3, ARID4A 568-634 Tudor-knot (domain begin …
Assay: as above
Experimental: as §1

Compared with DYMSHLFDTMSGVQFQ, PWDEIWEDMIEWPLPQ is higher in “phage ELISA signal ratio” value: 6.29 for the first, 9.72 for the second.

Biological target: T4, TDRD1 261-449 TUDOR (domain begin …
Assay: as above
Experimental: as §1

For DYMSHLFDTMSGVQFQ, the “phage ELISA signal ratio” value was 8.02.

Biological target: CBX3 109-173 Chromo_shadow (domain begin residue: 109, domain end residue: 173), Q13185
Sequence (Q13185 whole entry): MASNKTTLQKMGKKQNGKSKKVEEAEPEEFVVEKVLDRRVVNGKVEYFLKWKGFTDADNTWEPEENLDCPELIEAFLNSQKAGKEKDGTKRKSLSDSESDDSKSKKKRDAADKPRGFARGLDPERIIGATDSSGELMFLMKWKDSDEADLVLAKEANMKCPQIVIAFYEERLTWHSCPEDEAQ
Assay: as above
Experimental: as §1

With YQMQQWQFSPEIWLNM the “phage ELISA signal ratio” value was 7.79.
